A selection: hits, their analogues and other compounds. The true share with any hit is near 4.2%.
NALP1 inh = NALP1 inflammasome inhibitors in reconstituted yeast, colorimetric, S. cerevisiae, triplicate retest; S. cerevisiae NALP1/ASC/caspase-1 growth, X-gal OD620, 72 h; inhibition, % at 10 µM; 280,000 tested, 0.61% active; in the data active = inhibition mostly above about 24%, no sharp cut-off; inactive = mostly below about 32%
TIM10 inh = growth inhibitors of isogenic TIM10 control yeast, primary screen, counter-screen for tim10-1 yeast inhibitor project, luminescence, uHTS | S. cerevisiae TIM10 strain growth, BacTiter-Glo luminescence, 24 h | inhibition, % at 10 µM | 330,000 tested, 1.4% active | AID 463195, 2010;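 active = inhibition of 40% or more at the single tested concentration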;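 also: wild-type TIM10 isogenic control strain grown at permissive 25 °C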
PfHsp90 yeast 2 = growth inhibition of PfHsp90-expressing yeast, primary screen, antimalarial PfHsp90 inhibitor project, S. cerevisiae, BacTiter-Glo luminescence, single point, set 2; BacTiter-Glo ATP, 48 h; yeast lacking PDR1 and PDR3 efflux regulators; AID 504621, 2011; 310,000 tested, 0.32% active; inhibition, % at 9.4 µM;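 active = every replicate shows inhibition above about 80%, whatever the replicate mean, limit read from the data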;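 also: 0% = DMSO neutral controls and 100% = 20 µM radicicol positive controls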
tim23-1 inh = growth inhibitors of tim23-1 mutant yeast, primary screen, luminescence, uHTS; S. cerevisiae tim23-1 growth, BacTiter-Glo luminescence, 24 h; inhibition, % at 20 µM; 330,000 tested, 1.3% active; AID 463212, 2010;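 active = growth inhibition of the mutant yeast at or above 50%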;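 also: temperature-sensitive mutant grown at 25 °C; plate controls were DMSO-treated mutant yeast for no effect and medium wells lacking yeast for full effect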
tim10-1 inh = growth inhibitors of tim10-1 mutant yeast, primary screen, luminescence, uHTS; S. cerevisiae tim10-1 ts strain growth, BacTiter-Glo, 24 h; inhibition, % at 20 µM; 330,000 tested, 2.2% active; AID 463190, 2010;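 active = inhibition of at least 40%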;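 also: mutant grown at 25 °C; 0% = DMSO wells with yeast and 100% = wells holding no yeast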
NALP3 yeast inh = NALP3 inflammasome inhibitors in reconstituted yeast, primary screen, luminescence, uHTS. 330,000 tested, 0.39% active. Yeast reconstituted NLRP3/ASC/caspase-1, beta-gal luminescence, 24 h. AID 2825, 2010. inhibition, % at 10 µM;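 active = inhibition of 50% or more; inactive = inhibition below 50%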;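 also: plate controls were induced DMSO wells for no effect and uninduced yeast grown without galactose for full effect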
tim10-1 confirm = growth inhibitors of tim10-1 mutant yeast, confirmation, single concentration, luminescence, S. cerevisiae; AID 463213, 2010; inhibition, % at 20 µM; S. cerevisiae tim10-1 ts strain growth, BacTiter-Glo, 24 h; 7,400 tested, 56% active; shares compounds with tim10-1 inh;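 active = inhibition of yeast growth at or above a set limit in either of two repeat tests at 20 µM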;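 also: tim10-1 mutant grown at permissive 25 °C to find synthetic lethal compounds; 0% = DMSO yeast wells and 100% = medium wells without yeast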
Numbers without * were called inactive; / = no result given.

SMILES	NALP1 inh	TIM10 inh	PfHsp90 yeast 2	tim23-1 inh	tim10-1 inh	NALP3 yeast inh	tim10-1 confirm
CCCOc1cccc(-c2cc(C(=O)N/N=C/c3ccccn3)c3ccccc3n2)c1	-4	27	-10	41	19	15	/
COc1ccc(NC(=O)c2cc(=O)[nH]c(=O)[nH]2)cc1S(=O)(=O)Nc1ccccc1Cl	1	-2	/	-7	3	12	/
O=C(NNC(=O)c1ccc(Oc2cc(Cl)cc(Cl)c2)o1)c1ccccc1	16	-4	-6	18	12	20	/
S=C(Nc1ccc(Nc2ccccc2)cc1)NC1CCCCCC1	8	28	-11	6	43*	16	38*
COc1ccc(C(=O)c2ccc(OC)cc2O)c(O)c1	-9	15	-8	21	41*	35	36*
COc1ccc(Cc2n[nH]c(=S)n2NC(=O)Nc2ccc(Cl)c(Cl)c2)cc1	/	31	-93	18	43*	16	64*
CN(C)S(=O)(=O)N1CCN(c2cc(Cl)ccc2Cl)CC1	24	-13	2	28	43*	14	20
COc1c(C)cc(Br)cc1C(=O)Nc1cccc(NC(=O)c2ccco2)c1	12	36	-1	42	42*	26	36*
CC(Sc1ccccc1)C(=O)N1CCN(S(=O)(=O)c2ccc(Cl)cc2)CC1 (centres undefined)	6	17	7	22	-3	24	/
Cc1cc(Nc2ccccc2)n(-c2ccccc2)n1	10	-6	-11	-1	15	6	/
CC(=O)Nc1ccc(NC(=O)C2CCCCN2S(=O)(=O)c2ccc(C(C)(C)C)cc2)cc1 (centres undefined)	17	1	-39	32	20	-10	/
CC1CCCC(N2C(=O)NC(NC(=O)c3ccco3)(C(F)(F)F)C2=O)C1C (centres undefined)	-9	7	-7	21	47*	-3	26
CCCOC(=O)c1ccc(Oc2c(-c3ccc(OCC)cc3O)n[nH]c2C)cc1	6	33	0	25	41*	21	29
CCc1nnc(NC(=O)CCC(=O)NCCc2ccccc2)s1	3	9	-1	6	11	-1	/
CN1CCN(c2ccccc2NC(=O)c2ccc(-c3ccc(Cl)c(Cl)c3)o2)CC1	0	38	/	24	55*	30	38*
CC1CCCC(n2c(=S)[nH]c3ccccc3c2=O)C1C (centres undefined)	1	39	/	28	42*	19	31
O=C(Nc1cc(Cl)cc(Cl)c1)C(NCC1CCCO1)c1ccccc1 (centres undefined)	39	23	24	36	45*	10	26
CSc1ccc(-c2nc3cnccn3c2Nc2ccc3c(c2)OCO3)cc1	2	27	/	34	46*	22	43*
O=C1/C(=C/c2cccnc2)SC(=NCc2ccccc2)N1Cc1ccccc1	15	23	34	5	-5	5	/
c1ccc(C2CC(c3ccccc3)n3ncnc3N2)cc1 (centres undefined)	10	23	-1	20	34	3	/
COc1ccc(-c2cc(C(=O)N3CCN(Cc4ccccc4)CC3)no2)cc1OC	10	28	-5	44	35	21	/
CCc1ccc2nc(N(CCCN(C)C)C(=O)c3ccc(S(=O)(=O)N4CCc5ccccc5C4)cc3)sc2c1	26	28	/	16	31	12	/
Cc1ccc2cccnc2c1N	11	-1	-12	3	-1	-1	/
